Source: PubChem BioAssay

Assay: small-molecule microarray binders of probe aDKK1, primary screen, biochemical, biotinylated probe, 635/667 nm fluorescence (AID 1099);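 also: score merges 667nm spot fluorescence with signal to noise across triplicate slides; reference of the scale not given here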
Settings: higher = more signal

Structure (SMILES)	composite z-score
Cc1ccccc1C(O)C1C=CC2C(=O)N(c3ccccc3)C(=O)C2N1Nc1ccc(C(C)C)cc1 (stereo not given)	0.456
CCS[C@H]1[C@@H](C(=O)O)[C@H](c2ccc(C)cc2)N(S(=O)(=O)c2ccc(C)cc2)[C@@H]1CC	0.686
COc1cc(NN2C(C(O)c3ccco3)C=CC3C(=O)N(c4ccccc4)C(=O)C32)cc(OC)c1OC (stereo not given)	0.157
CNS(=O)(=O)c1ccc(C)cc1	-0.0385
O=C1N(Cc2ccccc2)c2ccccc2[C@@H]2OC(c3ccc(OCCCO)cc3)=N[C@]12CCS(=O)(=O)c1ccccc1	0.562
COc1cc2c(cc1O)C(C1CC1)N(Cc1sc3ccccc3c1Cl)CC2 (stereo not given)	0.147
Oc1ccc2cc[n+](Cc3sc4ccccc4c3Cl)cc2c1	0.0518
CC(C)N1C(=O)C[C@@](C(=O)NCC(F)(F)F)(c2ccc([N+](=O)[O-])cc2)[C@H]1c1ccc(CO)cc1	-0.186
COCCCNC(=O)[C@@]1(C)c2ccccc2C(=O)N(C(C)C)[C@H]1c1ccc(CO)cc1	0.174
COCCOC(=O)N1C(=O)[C@@]2(c3cc(C#CCC(C(=O)OC)C(=O)OC)ccc31)[C@H](c1ccccc1OCCO)N1[C@H](c3ccccc3)[C@H](c3ccccc3)OC(=O)[C@H]1[C@@H]2C(=O)N1CCN(c2ncccn2)CC1	0.231
CCOC(=O)[C@H]1C/C=C/C[C@H](C(=O)OCC)C(=O)O[C@H]2[C@@H](OC)O[C@H](CO)[C@@H](OC(=O)c3c(OC)cccc3OC)[C@@H]2OC1=O	-0.0451
C=C(COC)/C(=C/C[C@@H](OC(=O)c1ccncc1)c1ccc(CO)o1)c1cc(C(=O)OC)ccc1OC	0.0709
CC(C)N1C(=O)c2ccccc2[C@](C)(C(=O)NCCN2CCOCC2)[C@@H]1c1ccc(CO)cc1	-0.0879
COCCCNC(=O)[C@@H]1c2ccccc2C(=O)N(Cc2ccccc2Cl)[C@H]1c1ccc(CO)cc1	0.167
CC(C)NC(=O)[C@@]1(c2ccc([N+](=O)[O-])cc2)CC(=O)N(C2CCCCC2)[C@@H]1c1ccc(CO)cc1I	0.719
C=C(CCCC)/C(=C/C[C@H](OC(C)=O)c1ccccc1OCCO)c1cc(C(=O)OC)ccc1OC	-0.231
COCCOC(=O)N1C(=O)[C@@]2(c3cc(C#Cc4ccc(OC)cc4)ccc31)[C@H](c1ccc(O)cc1)N1[C@H](c3ccccc3)[C@H](c3ccccc3)OC(=O)[C@H]1[C@@H]2C(=O)N1CCc2cc(OC)c(OC)cc2C1	0.267
O=C1C2C=CC(C(O)Cc3ccccc3)N(n3cnnc3)C2C(=O)N1Cc1ccccc1 (stereo not given)	0.73

Structure (SMILES)	composite z-score
C=CC[C@]1(C(=O)NCc2ccccc2)N=C(c2ccc(OCCCO)cc2)O[C@H]1c1ccccc1N=[N+]=[N-]	-0.0281
CCOC(=O)C[C@H]1[C@H](OC(=O)c2ccc(C(=O)c3ccccc3)cc2)[C@@H](NC(=O)c2ccc3ccccc3n2)c2cc(OCCCO)ccc2N1C(=O)c1ccccc1	0.177
CN(C)C(=O)[C@@]1(CCS(=O)(=O)c2ccccc2)COC(c2ccc(OCCCO)cc2)=N1	0.476
COc1ccccc1CN1C(=O)c2ccccc2[C@@H](C(=O)NC2CC2)[C@@H]1c1ccc(CO)cc1	0.667
COC(=O)[C@H](Cc1ccccc1)N[C@@H](/C=C/C1CC1)[C@H](O)Cc1ccccc1	-0.157
O=C1C2C=CC(C(O)c3cccc4ccccc34)N(Nc3ccccc3F)C2C(=O)N1c1ccccc1 (stereo not given)	0.977
O=C(CS)NCCCCCCNC(=O)[C@@H]1C[C@@H]2C(=O)N[C@@H](Cc3ccccc3)C(=O)N2[C@@H]1c1cccc(OCCO)c1	-0.367
NC(=O)NCC#Cc1ccc2c(c1)[C@]1(C(=O)N2)[C@H](C(N)=O)[C@H]2C(=O)O[C@H](c3ccccc3)[C@H](c3ccccc3)N2[C@@H]1c1ccc(O)cc1	-0.912
CCCC[C@@H]1C[C@H]1[C@@H](NC(=O)c1cccs1)c1ccc(-c2ccccc2)cc1	-0.0102
C=CCOC(=O)[C@H]1[C@@H]2C(=O)O[C@@H](c3ccccc3)[C@@H](c3ccccc3)N2[C@@H](c2ccc(OCCOC(=O)[C@@H]3C[C@@H]4C(=O)N[C@@H](CCCCNC(C)=O)C(=O)N4[C@@H]3c3ccc(O)cc3)cc2)[C@]12C(=O)Nc1ccccc12	-0.208
CCCCCCc1nc(-c2ccc(OC)nc2)cc2c1[Si](C(C)C)(C(C)C)O[C@H]2c1ccccc1	-0.0653
CC(C)C(CO)N1C(=O)[C@@H]2C3C(=O)OCCC/C=C\[C@H]3OC23C=CCN(CCN2CCOCC2)C(=O)[C@@H]13 (stereo not given in full)	-0.355
C=C(COC)/C(=C/C[C@@H](OC(C)=O)c1ccc(OCCO)cc1)c1cnc2ccccc2c1	-0.151
CN(C)CCCCCCNC(=O)[C@@H]1C[C@@H]2C(=O)N[C@@H](Cc3ccccc3)C(=O)N2[C@@H]1c1ccc(O)cc1	0.026
Cc1nc2cc(Br)ccc2c(=O)o1	-0.0717
COCCOC(=O)N1C(=O)[C@@]2(c3ccccc31)[C@H](c1ccc(O)cc1)N1[C@H](c3ccccc3)[C@H](c3ccccc3)OC(=O)[C@H]1[C@@H]2C(=O)Nc1nc2ccccc2s1	-0.0358
COCC(=C=CC[C@@H](O)c1cccc(OCCO)c1)C[C@@H](O)c1ccccn1	-0.193
